phage Ecoli inh: E. coli growth loss with phage present | growth absorbance | inhibition, % at 11.9 µM | hit rate 0.26% among 360,000 | AID 651602; in the data active = inhibition above about 11%
AddAB inh: less growth of phage-infected E. coli with AddAB; E. coli expressing H. pylori AddAB, absorbance growth; inhibition, % at 11.9 µM; hit rate 0.29% among 330,000; AID 435030; in the data active = inhibition above about 12%
Calb FLC: C. albicans growth modulation with fluconazole | C. albicans CaCi-2 (fluconazole-resistant clinical isolate) + fluconazole, Alamar Blue growth, 48 h | growth inhibition, % (concentration not given with the values) | hit rate 0.57% among 300,000;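 active = growth inhibition above about 58% in most replicates, limit read from the data, passing the limit was not always enough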;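 also: all wells also contain fluconazole at 8 µg/ml as a sub-toxic cotreatment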
E coli growth-1: bacterial growth inhibition, counter-screen for AddAB inhibitors. E. coli V3065 growth, OD600 absorbance, 18 h. inhibition, % at 11.9 µM. hit rate 0.27% among 330,000;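 active = inhibition above the campaign's mean inhibition across all tested compounds plus 3 SD, cut at about 9.9% in these data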;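 also: uninfected addAB+ strain grown without phage in ampicillin broth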
Tat transport: E. coli Tat transport inhibition. E. coli MC4100 TorA-mCherry Tat export, fluorescence. inhibition, % at 10 µM. hit rate 0.036% among 340,000;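 active = mean replicate inhibition at least 50% and at least half of replicates individually reaching 50%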;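 also: exported cargo escapes ClpAP degradation while cytoplasmic cargo is degraded and loses fluorescence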
E coli growth-2: inhibitors of Escherichia coli growth. hit rate 0.21% among 330,000. AID 1053175. OD600, 23 h; active compounds read low. OD600 absorbance (test concentration not listed);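 active = OD600 absorbance below the run mean of sample wells minus 3.6 SD, in any replicate, cut at about 0.56 in these data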
AddAB confirm: confirmation screen: growth loss of phage-infected E. coli expressing H. pylori AddAB; AID 488942; shares compounds with AddAB inh; E. coli V3065 expressing H. pylori AddAB, T4 phage, OD; T4 phage with gene 2 nonsense mutations; hit rate 64% among 880; inhibition, % at 11.9 µM;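 active = mean inhibition above a set limit taken from the earlier primary screen, cut at about 13% in these data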;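 also: higher means less bacterial growth since AddAB block lets phage replicate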
RecBCD counter: AddAB counter-screen: growth loss of RecBCD+ E. coli infected with mutant T4 phage | shares compounds with AddAB inh | E. coli V66 + mutant T4 phage, OD growth | inhibition, % at 11.9 µM | hit rate 73% among 880 | AID 488955;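 active = mean inhibition above the mean of solvent-only control wells plus 3 SD, cut at about 4% in these data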;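 also: optical density read after an 18 h incubation at 37 °C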
Bact viability: reduces bacterial viability, AddAB inhibitor counter-screen | shares compounds with AddAB inh | absorbance (AddAB counterscreen) | inhibition, % at 11.9 µM | hit rate 35% among 880 | AID 488956; in the data active = inhibition above about 25%
Each line names hits and unclear results; the compound was inactive in the other large screens (follow-up assays come after a bar, where shown). In the library only some 0.9% were active in any assay of this set; here they are far more common.

O=C(NCCF)C1CC1C(NP(=O)(c1ccccc1)c1ccccc1)c1ccccc1 (stereo not drawn)	none (no result: phage Ecoli inh, AddAB inh, Calb FLC, E coli growth-1, Tat transport)
COC(=O)c1cc(NC(=O)Nc2cccc(Cl)c2)ccc1Cl	phage Ecoli inh 12, Calb FLC inconclusive
O=C(Cc1ccccc1)N/N=C/c1ccccc1Cl	Calb FLC 116 (no result: E coli growth-2)
CC1(C)CC(=NNc2ccc([N+](=O)[O-])cc2[N+](=O)[O-])C(C)(C)O1	none (no result: phage Ecoli inh, AddAB inh, Calb FLC, E coli growth-1, Tat transport)
CN(Cc1ccccc1)C1=CC(=[N+]2CCCCC2)CC(C)(C)C1	none
O=C(COc1ccc([N+](=O)[O-])cc1)NNC(=S)NC(=O)c1ccc(Br)cc1	AddAB inh 98, Calb FLC 95, E coli growth-1 96 | AddAB confirm inactive | RecBCD counter inactive | Bact viability inactive
Cc1ccccc1C(=O)NN=Cc1ccsc1C	none (no result: phage Ecoli inh, AddAB inh, Calb FLC, E coli growth-1, Tat transport)
O=C(Nc1ccccn1)c1ccc([N+](=O)[O-])o1	AddAB inh 98, E coli growth-1 72 (no result: phage Ecoli inh) | AddAB confirm 57 | RecBCD counter 17 | Bact viability 62
COc1cc(C(C)=NNC(=O)C(O)(c2ccccc2)c2ccccc2)ccc1O	none (no result: phage Ecoli inh, AddAB inh, Calb FLC, E coli growth-1, Tat transport)
CN1CC2C(c3ccccc3)C3(c4ccc(C#N)cc4)CC2(C3)C1c1ccccc1 (stereo not drawn)	none (no result: phage Ecoli inh, AddAB inh, Calb FLC, E coli growth-1, Tat transport)
CCOC(=O)c1cn(C2CC2)c2c(F)c(NCCCN(C)C)c(F)cc2c1=O	AddAB inh 13 | AddAB confirm 13 | RecBCD counter inactive | Bact viability inactive
O=c1c(F)cn(C2CCCO2)c(=O)n1Cc1c(F)cccc1Cl (stereo not drawn)	Calb FLC 107
COc1cccc(C(=O)Nc2nnc(-c3ccc(Cl)cc3)o2)c1	none
O=C(CN1CCN(c2ccccc2F)CC1)Nc1nnc(C(F)(F)F)s1	Calb FLC 86
CC(=O)Nc1ccc(NC(=O)Nc2cccc3ccccc23)cc1	none
Cc1nc2sc(C(c3cccc(F)c3)N3CCCCC3)c(O)n2n1 (stereo not drawn)	none
Cc1nc2ccc(Cc3ccc4nc(C)[nH]c4c3)cc2[nH]1	AddAB inh 16 | AddAB confirm inactive | RecBCD counter 5.8 | Bact viability inactive
Cc1ccc(S(=O)(=O)N2CCC(C(=O)NNC(=O)c3ccccc3O)CC2)cc1C	AddAB inh 14 | AddAB confirm inactive | RecBCD counter 9.4 | Bact viability inactive
O=C(Cn1ccc(C(F)(F)F)n1)Nc1cccc(S(=O)(=O)N2CCCCC2)c1	AddAB inh 35, E coli growth-1 24 | AddAB confirm inactive | RecBCD counter inactive | Bact viability inactive
Cc1ccc(CNC(=O)c2ccc([N+](=O)[O-])o2)cc1	none
CCN(CC)c1ccc(C=NN2CCOCC2)cc1	none (no result: phage Ecoli inh, AddAB inh, Calb FLC, E coli growth-1, Tat transport)
CC[n+]1c(/C=C/N(C)c2ccccc2)n(-c2ccccc2)c2ccc(-c3nc4ccccc4s3)cc21	AddAB inh 18, Calb FLC 116, E coli growth-1 35, E coli growth-2 0.38 (no result: phage Ecoli inh) | AddAB confirm 52 | RecBCD counter 6.7 | Bact viability inactive
O=C(Cc1ccc(Cl)c(Cl)c1)N/N=C/c1cccnc1	none (no result: E coli growth-2)
CCCn1c(N=Cc2ccc3c(c2)OCO3)nc2ccccc21	none (no result: phage Ecoli inh, AddAB inh, Calb FLC, E coli growth-1, Tat transport)
COc1cc(C=NNC(=O)c2sc(N)c(C#N)c2C)ccc1O	none (no result: phage Ecoli inh, AddAB inh, Calb FLC, E coli growth-1, Tat transport)
CCCn1c(NC(=O)c2ccc([N+](=O)[O-])o2)nc2ccccc21	AddAB inh 15 | AddAB confirm 58 | RecBCD counter 4.7 | Bact viability inactive
Cc1ccc(NC(=O)CSc2ccc(-c3ccccn3)nn2)cc1	none
CSc1ccc(NN=C(C#N)S(=O)(=O)C(C)(C)C)cc1	none (no result: phage Ecoli inh, AddAB inh, Calb FLC, E coli growth-1, Tat transport)
COc1cc(NS(=O)(=O)c2ccc(NC(=S)NC(=O)c3sc4ccccc4c3Cl)cc2)ncn1	AddAB inh 13 (no result: Calb FLC) | AddAB confirm inactive | RecBCD counter inactive | Bact viability inactive
CS(=O)(=O)c1cccc(-c2nnc(NC(=O)c3ccc4ncsc4c3)o2)c1	none
O=C1C=C(c2cccc(Cl)c2)CC(c2ccc3c(c2)OCO3)C1 (stereo not drawn)	none (no result: phage Ecoli inh, AddAB inh, Calb FLC, E coli growth-1, Tat transport)
O=C1c2c(O)ccc(O)c2C(=O)c2c(NCCNCCO)ccc(NCCNCCO)c21	AddAB inh 31, E coli growth-1 32 (no result: Calb FLC) | AddAB confirm 52 | RecBCD counter inactive | Bact viability 51
O=C(Cc1ccccc1)NN=Cc1ccccc1Cl	none (no result: phage Ecoli inh, AddAB inh, Calb FLC, E coli growth-1, Tat transport)
O=C1c2ccccc2C(=O)c2c(Nc3ccc(CCO)cc3)ccc(O)c21	none (no result: E coli growth-2)
COCC1CCN(Cc2nc(COc3ccccc3)no2)C1 (stereo not drawn)	AddAB inh 32, E coli growth-1 33 | AddAB confirm inactive | RecBCD counter inactive | Bact viability inactive
Cn1ccnc1SCC(=O)c1ccc(Cl)cc1	AddAB inh 82, E coli growth-1 35 | AddAB confirm inactive | RecBCD counter inactive | Bact viability inactive
CCOC(=O)c1c(C)nc(C)c2c(=O)oc3ccccc3c12	AddAB inh 98, E coli growth-1 99 | AddAB confirm inactive | RecBCD counter inactive | Bact viability inactive
O=C(Nc1cc(C(F)(F)F)ccc1-n1cncn1)c1ccc([N+](=O)[O-])o1	AddAB inh 18, E coli growth-1 14 | AddAB confirm 73 | RecBCD counter 5.7 | Bact viability inactive
NS(=O)(=O)c1cc2c(cc1Cl)NCNS2(=O)=O	AddAB inh 55, E coli growth-1 38 | AddAB confirm 100 | RecBCD counter 6.2 | Bact viability 75
CCCCC(CC)CN=C(N)NC(N)=NCCCCCCN=C(N)NC(N)=NCC(CC)CCCC (stereo not drawn)	AddAB inh 98, E coli growth-1 101, Tat transport 76 (no result: phage Ecoli inh, Calb FLC, E coli growth-2) | AddAB confirm 104 | RecBCD counter 73 | Bact viability 98
CC(C)C[C@@]12C(=O)N(c3cccc(Cl)c3)C(=O)N1C(c1ccc(Cl)cc1)C1C(=O)N(C3CCCCC3)C(=O)C12 (stereo partly drawn)	none (no result: phage Ecoli inh, AddAB inh, Calb FLC, E coli growth-1, Tat transport)
O=C(NC(CO)Cc1ccc([N+](=O)[O-])cc1)C(Cl)Cl (stereo not drawn)	AddAB inh 81, E coli growth-1 83, E coli growth-2 0.061 (no result: phage Ecoli inh) | AddAB confirm 88 | RecBCD counter 88 | Bact viability 88
